IL-1B inflam inh – qHTS for Inhibitors of Inflammasome Signaling: IL-1-beta AlphaLISA Primary Screen; THP-1 LPS/ATP IL-1B secretion, AlphaLISA, 16 h; hits give low values; activity change, % at 57.5 µM; hit rate 4.7% among 360,000; in the data active = activity change below about -50%; inconclusive = mostly about -30% to -49%
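Secreted IL-1B measured by AlphaLISA bead assay after 16 h compound exposure of THP-1 cells; compounds (final up to 57.5 uM) added 1 h before LPS (250 ng/mL) and ATP (1.25 mM) stimulation; lower signal means less secretion.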
TDP1 block – qHTS Assay for Inhibitors of Tyrosyl-DNA Phosphodiesterase (TDP1) | Tyrosyl-DNA phosphodiesterase 1 (Homo sapiens), Q9NUW8 | recombinant TDP1, AlphaScreen DNA substrate cleavage | Potency, µM (highest dose often 130 µM), usual class: inhibitors | AID 485290, 2010 | hit rate 0.28% among 350,000; note: nearly all actives have a fitted effect of over 40% in size
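E. coli-derived human Tdp1, 1 nM final. Cpd preinc 15 min RT; substrate 15 nM final, 5 min RT; AS bead mix 10 ug/ml final, 10 min RT. Signal loss = tyrosine-FITC cleavage. No-enzyme wells = max signal.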
Six1-Eya2 inh – qHTS Assay for Inhibitors of the Six1/Eya2 Interaction. activity change, % (no concentration beside the values). hit rate 0.56% among 360,000. AlphaScreen GST-Six1/His-Eya2 binding, biochemical; hits give low values. Homeobox protein SIX1 (Homo sapiens) + Protein phosphatase EYA2 (Homo sapiens), …; in the data active = activity change below about -65%; inconclusive = mostly about -30% to -63%
Target sequence (O00167 whole entry, looked up): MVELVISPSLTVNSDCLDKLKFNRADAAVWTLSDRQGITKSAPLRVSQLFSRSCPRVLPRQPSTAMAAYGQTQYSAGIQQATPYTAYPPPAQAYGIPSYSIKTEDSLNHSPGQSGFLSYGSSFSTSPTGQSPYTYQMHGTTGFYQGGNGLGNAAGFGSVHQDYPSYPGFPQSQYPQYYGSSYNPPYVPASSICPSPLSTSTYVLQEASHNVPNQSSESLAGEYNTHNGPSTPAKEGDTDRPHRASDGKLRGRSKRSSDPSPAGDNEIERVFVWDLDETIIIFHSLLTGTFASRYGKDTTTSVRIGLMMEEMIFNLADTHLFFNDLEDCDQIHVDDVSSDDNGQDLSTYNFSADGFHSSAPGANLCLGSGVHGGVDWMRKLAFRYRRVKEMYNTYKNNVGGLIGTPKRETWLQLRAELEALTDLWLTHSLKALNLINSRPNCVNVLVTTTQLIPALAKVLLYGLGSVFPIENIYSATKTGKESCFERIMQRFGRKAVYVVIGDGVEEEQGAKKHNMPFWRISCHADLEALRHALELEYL
Target sequence (Q15475 whole entry, looked up): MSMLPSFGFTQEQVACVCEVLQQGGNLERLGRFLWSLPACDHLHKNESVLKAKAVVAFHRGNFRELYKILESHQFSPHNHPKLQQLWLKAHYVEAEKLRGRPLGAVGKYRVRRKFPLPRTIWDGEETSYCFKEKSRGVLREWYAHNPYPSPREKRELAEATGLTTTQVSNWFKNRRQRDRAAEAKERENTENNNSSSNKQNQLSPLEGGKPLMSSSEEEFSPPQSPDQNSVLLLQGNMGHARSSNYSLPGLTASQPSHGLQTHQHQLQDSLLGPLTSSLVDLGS
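GST-Six1 + His-Eya2 (5X stock: 250/500 nM); Tris pH 8.0, 300 mM NaCl, 0.05% BSA, 0.02% Tween 20; GSH donor/Ni acceptor beads; 1 h 37 °C dark; AlphaScreen readout.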
CtBP-E1A blk – qHTS Assay for Inhibitors of the CtBP/E1A Interaction. CtBP / adenovirus E1A interaction (AlphaScreen). AlphaScreen GST-E1A/His-CtBP binding, 1536-well; hits give low values. activity change, % (test concentration not listed). hit rate 0.49% among 340,000. AID 651724, 2012; in the data active = activity change below about -65%; inconclusive = mostly about -30% to -63%
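Steps: dispense buffer (Tris pH 8.0, NaCl 300 mM, TCEP 1 mM, BSA, Tween 20); add 5X protein mix (GST-E1A, His-CtBP, 125 nM each); pin 23 nL compound; 2 h at 37 °C, dark; add 5X beads (50 ug/mL); 1 h; read.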
TDP1 cell CPT – qHTS for Inhibitors of human tyrosyl-DNA phosphodiesterase 1 (TDP1): qHTS in cells in presence of CPT | hit rate 12% among 420,000 | chicken DT40 Tdp1-/-;hTDP1 cells + 20 nM CPT, ATP luminescence, 48 h | Potency, µM (titrated, usually from 46.2 µM), hits mostly inhibitors; note: nearly all actives have a fitted effect of over 55% in size
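Chicken DT40 Tdp1-/- cells complemented with human TDP1, 400 cells/well, exposed to compounds plus 20 nM camptothecin for at least 48 h at 37 C; viability read as ATP content by CellTiter-Glo luminescence.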
DT40 TDP1 no CPT – qHTS for Inhibitors of human tyrosyl-DNA phosphodiesterase 1 (TDP1): qHTS in cells in absence of CPT | Potency, µM (doses to about 46.2 µM), most hits filed as inhibitors | AID 686978, 2013 | DT40 Tdp1-/- hTDP1 cells, no CPT, ATP luminescence, 48 h | hit rate 15% among 420,000; note: nearly all actives have a fitted effect of over 55% in size
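Compound effects on proliferation are scored in DT40 Tdp1-/-;hTDP1 cells in the absence of CPT. ATP levels (CellTiter-Glo luminescence) are recorded after a ≥48 hr, 37 °C incubation.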
Of the large screens only hits and unclear results are named; the others gave an inactive call. Only some compounds are listed: those with a hit (about 18% of all), similar ones and a draw of the others. Unless noted, calls come from the whole dose curve; as a rule, active = well fitted curve in the direction sought with a large enough effect; inconclusive = small, poorly fitted or top-dose-only effect, or another doubt; inactive = no such curve, though single readings can be large; an effect the other way counts as inactive or inconclusive.

COc1ccccc1Nc1nn2c(=O)c3ccc(C(=O)N4CCC(C)CC4)cc3nc2s1	TDP1 cell CPT 23.1µM, DT40 TDP1 no CPT 18.4µM
Cc1ccc(NC(=O)COc2ccc3oc4c(c3c2)CCCC4)nc1	TDP1 cell CPT inconclusive, DT40 TDP1 no CPT 8.2µM
Cc1ccccc1N1CCN(Cc2nc(Cc3ccccc3)no2)CC1	TDP1 cell CPT inconclusive, DT40 TDP1 no CPT inconclusive
CCc1ccc(C2c3c(oc4cc(C)c(C)cc4c3=O)C(=O)N2c2nc(C)c(C(=O)OC)s2)cc1 (stereo unspecified)	none (no result: IL-1B inflam inh, Six1-Eya2 inh, CtBP-E1A blk)
COc1ccc(CN2CCn3ncc(C(=O)Nc4cc(C)cc(C)c4)c3C2=O)cc1	TDP1 cell CPT 5.8µM, DT40 TDP1 no CPT inconclusive
CN(C)CCNC(=O)c1cccc2[nH]c(-c3ccncc3)nc12	IL-1B inflam inh -82, TDP1 cell CPT 13µM, DT40 TDP1 no CPT 13µM (no result: TDP1 block)
Cc1cc(=O)oc2c3c(cc(OCC(=O)Nc4ccc(CCO)cc4)c12)OC(C)(C)CC3	TDP1 cell CPT inconclusive, DT40 TDP1 no CPT inconclusive (no result: TDP1 block)
COc1ccccc1C(=O)Nc1ccnn1C1CCN(C2CCSCC2)CC1	none
Cc1ccccc1CNC(=O)C(=O)NCCC1CCCCN1S(=O)(=O)c1cccs1 (stereo unspecified)	TDP1 cell CPT 18µM, DT40 TDP1 no CPT inconclusive (no result: TDP1 block)
C(=N\N=C\c1ccccc1)/c1ccccc1	DT40 TDP1 no CPT inconclusive
O=C1C=C(c2ccc3cc[nH]c3c2)C[C@@H](c2ccc3c(c2)OCO3)C1	TDP1 block inconclusive, CtBP-E1A blk inconclusive, TDP1 cell CPT 1.84µM, DT40 TDP1 no CPT 10.3µM
Cc1ccc(NC(=O)c2sc3nc4c(c(-c5ccco5)c3c2N)CCC4)cc1	TDP1 cell CPT inconclusive, DT40 TDP1 no CPT inconclusive
O=c1c2cccc3c2c(nn1CN1CCOCC1)-c1ccccc1-3	Six1-Eya2 inh inconclusive, CtBP-E1A blk inconclusive, TDP1 cell CPT inconclusive, DT40 TDP1 no CPT 20.6µM
CCN(CC)c1ccc(/C=N/NC(=S)NCc2ccccc2)c(O)c1	Six1-Eya2 inh inconclusive, CtBP-E1A blk inconclusive, TDP1 cell CPT inconclusive, DT40 TDP1 no CPT inconclusive
O=C(NNC(=O)c1cc(-c2ccccc2)nn1-c1ccccc1)c1ccccc1	IL-1B inflam inh -97.2, DT40 TDP1 no CPT inconclusive
CCOc1ccccc1OCC(=O)Nc1cc(S(=O)(=O)N2CCCCC2)ccc1N1CCN(CC)CC1	TDP1 cell CPT 23µM, DT40 TDP1 no CPT 16µM
S=C1SCN(Cc2cccnc2)CN1Cc1ccccc1	IL-1B inflam inh -107, TDP1 cell CPT 2.9µM, DT40 TDP1 no CPT 4.6µM
Cc1cc2ncn(C(=O)c3c(-c4ccccc4)noc3C)c2cc1C	none
CN(Cc1ccccc1)c1nc(CN2CCOCC2)nc2scc(-c3ccccc3)c12	TDP1 cell CPT inconclusive, DT40 TDP1 no CPT 16µM
CC(C)(C)C(=O)NC1=NN(c2c(Cl)cc(Cl)cc2Cl)C(=O)C1	none (no result: CtBP-E1A blk)
COc1ccc(C(=O)NC(=S)NNC(=O)c2c(-c3ccccc3)noc2C)cc1OC	DT40 TDP1 no CPT inconclusive
CCN(CC)S(=O)(=O)c1ccc(/C=C/C(=O)Nc2ccc(N3CCOCC3)cc2)cc1	TDP1 cell CPT inconclusive, DT40 TDP1 no CPT 21µM (no result: CtBP-E1A blk)
Cc1ccc(CNC(=O)c2cccc3c2C(=O)c2ccc(N4CCCCC4)cc2S3(=O)=O)cc1	TDP1 cell CPT 29µM, DT40 TDP1 no CPT inconclusive

Screening data as filed in PubChem BioAssay.
